Pf growth 48h: P. falciparum growth inhibition at 48 hours (one generation); P. falciparum luciferase growth in erythrocytes, 48 h; Potency, µM (highest dose often 28.7 µM), inactives show at the top dose activity change, negative = inhibition, hits mostly inhibitors; 310,000 compounds, 5.9% hits; AID 504832; also: % is scaled to controls: 0 for no effect and ±100 for the full control effect
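Cell-based growth assay: transgenic P. falciparum expressing firefly luciferase, cultured in red cells within RPMI 1640 containing 0.5% w/v Albumax, 24 mM bicarbonate and gentamycin. A drop in luciferase activity indicates inhibition.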
Pf growth 96h: inhibits malaria parasite growth, 96 h | Potency, µM (highest dose often 28.7 µM), for inactives: at the top dose activity change, negative = inhibition, usual class: inhibitors | 320,000 compounds, 6.9% hits | P. falciparum luciferase reporter growth, 96 h | AID 504834; also: % is scaled to controls: 0 for no effect and ±100 for the full control effect
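Readout is luminescence from an integrated firefly luciferase in P. falciparum. Red cells, 2% hematocrit and 0.05% parasitemia final, were cultured with compound through two parasite generations (96 hours) at 37 C, 5% CO2.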
VACV Venus inh: inhibitors of vaccinia virus (Venus reporter) | 330,000 compounds, 0.46% hits | Potency, µM (series often up to 36.5 µM), for inactives: top-dose activity change, negative = inhibition, actives largely listed as inhibitors | Vaccinia virus Venus reporter expression, fluorescence | AID 720580; calls by dose curve; tested in A549 cells; also: % is scaled to controls: 0 for no effect and ±100 for the full control effect; nearly all actives have a fitted effect of over 30% in size
Vaccinia mCherry: inhibitors of vaccinia virus infection (mCherry reporter signal) | Vaccinia virus mCherry reporter infection, fluorescence | Potency, µM (highest dose often 36.5 µM), inactives show at the highest dose activity change, negative = inhibition, usual class: inhibitors | 310,000 compounds, 0.63% hits | AID 720579; calls by dose curve; tested in A549 cells; also: % is scaled to controls: 0 for no effect and ±100 for the full control effect; nearly all actives have a fitted effect of over 35% in size
NS1 inh: inhibitors of influenza NS1 protein function | Potency, µM (top dose mostly 46.1 µM), for inactives: at the top dose activity, positive = more growth | 270,000 compounds, 0.4% hits; calls by dose curve; also: actives are rising curves; nearly all actives have a fitted effect of over 50% in size
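In this qHTS, NS1 from influenza A is expressed in budding yeast, where it slows growth. Cells are switched from glucose to 2% galactose medium (pH 6.0, -URA), treated with compound, and growth recovery is read at OD600.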
HCV inhibitor: HCV inhibition; Huh7.5.1 HCVcc-Cre infection, luciferase reporter, 44 h; 340,000 compounds, 3.4% hits; AID 651820; Potency, µM (doses to about 41.8 µM), for inactives: at the top dose activity change, negative = inhibition, most hits filed as inhibitors; also: % is scaled to controls: 0 for no effect and ±100 for the full control effect
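Compounds are dispensed onto cells plated 4 h earlier at 1,000 per well, with HCVcc-Cre virus (about 0.5 moi) added next. Following 44 h of culture, luminescent signal is measured for 15 sec after 15 min with substrate at room temperature.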
* = called active by the depositor; i = inactive; ? = inconclusive; · = no result given; [ ] = another dose, or the depositor's remark. Hits are enriched below; roughly 11% of the tested compounds scored in any of these assays. Unless noted, calls follow the shape of the dose curve; as a rule, active = well fitted inhibition curve with a large enough effect; inconclusive = small, poorly fitted or top-dose-only effect, or another doubt; inactive = no such curve, though single readings can be large or run the other way. Potency is read from the fitted curve at half-maximal effect.

SMILES | Pf growth 48h | Pf growth 96h | VACV Venus inh | Vaccinia mCherry | NS1 inh | HCV inhibitor
CCOC(=O)C1=C(CSc2nc(-c3ccncc3)ccc2C#N)OC(N)=C(C#N)C1c1ccc(OC)cc1 (stereo not drawn) | · | ? | -20.3% | · | 11.1% | -26.7%
C[N+]1([C@H](CO)Cc2c[nH]c3ccccc23)Cc2ccccc2C1 | · | · | · | · | -7.8% | ·
CCc1cccc(NC(=O)Nc2cn(C)c(=O)c3ccccc23)c1 | · | · | -12.9% | -1.5% | · | ·
COc1ccc(-c2noc(CCC(=O)NCCN3CCN(c4ccccc4F)CC3)n2)cc1 | -10.0% | 68.9% | -25.3% | · | -6.1% | 6.31µM*
CCOC(=O)c1ccc(N2CCN(c3ccccc3F)CC2)c(NC(=O)Nc2ccccc2)c1 | 13.1µM* | ? | -11.6% | -16.6% | ? | -8.9%
CCCCCN1C2=NCCN2c2ccccc21 | ? | 8.28µM* | -20.5% | -12.9% | 1.8% | -18.7%
O=C1NC2(CCCCC2)C(=O)N1c1ccc(Cl)cc1 | 15.3% | 4.65µM* | -5.0% | -2.1% | -7.6% | -4.2%
C=C1c2cccc(O)c2C(O)=C2C(=O)[C@]3(O)C(O)=C(C(N)=O)C(=O)[C@@H](N(C)C)[C@@H]3[C@@H](O)[C@H]12 | ? | 0.465µM* | -6.4% | -12.0% | 8.0% | 5.0%
CN(C(=O)COC(=O)c1c2c(nc3ccccc13)/C(=C/c1cccc([N+](=O)[O-])c1)CCC2)C1CCS(=O)(=O)C1 (stereo not drawn) | ? | ? | -23.9% | -14.6% | ? | 1.78µM*
CCN1CC(CN(C)Cc2nc(-c3ccc(C(F)(F)F)cc3)no2)CC1=O (stereo not drawn) | 3.4% | 13.4% | · | · | -1.0% | ?
CC/C(=N\Nc1ccccc1)c1c(O)[nH]c(=O)[nH]c1=O | 35.3% | -4.8% | · | · | -1.3% | 22.0%
COc1ccc2c(c1)c(C(O)CN1CCN(Cc3ccc4c(c3)OCO4)CC1)c(C)n2C (stereo not drawn) | ? | ? | -20.6% | -18.2%[1.46 µM] | 1.2% | ?
O=C1NC2(CCCCC2)C(=O)N1c1ccccc1 | 0.3% | · | -9.3% | -10.1% | 4.7% | 6.2%
CCN(CC)C(=O)CSc1nc2c(sc(=S)n2-c2ccccc2)c(=O)n1-c1ccc(OC)c(OC)c1 | 4.65µM* | 8.2% | · | · | 8.1% | ?
N#Cc1ccc(OCC(=O)N/N=C2/CC(c3ccccc3)Oc3ccccc32)cc1 (stereo not drawn) | -7.8% | ? | -4.8% | -7.7% | 5.3% | 4.9%
CC1(C(=O)NCc2ccccc2)CN(S(C)(=O)=O)CC(=O)N1CCc1ccc(O)cc1 (stereo not drawn) | · | · | 15.1% | -12.9% | · | ·
Cc1c(CC(=O)O)c(=O)oc2c(C)c3occ(-c4ccc(F)cc4)c3cc12 | 26.0% | 4.5% | -4.9% | -14.6% | -0.2% | 9.2%
CSc1nnnn1-c1ccc(Cl)cc1 | 14.0% | ? | -2.0% | -2.9% | 5.4% | 21.1%
CNc1ccc(C(=O)N2CCN(S(=O)(=O)c3ccc4c(c3)OCCCO4)CC2)cc1[N+](=O)[O-] | ? | 11.7µM* | · | · | -25.5% | ?
Cn1c(=O)c2c(nc(NCc3ccccc3)n2C)n(C)c1=O | -6.6% | · | · | · | -3.8% | 11.6%
CCc1cc(-c2n[nH]c(C)c2-c2nc3ccccc3n2C)c(O)cc1O | ? | 13.1µM* | -26.0% | -28.3% | 5.8% | ?
O=[N+]([O-])c1cccc(S(=O)(=O)c2ccc(N3CCCCC3)c([N+](=O)[O-])c2)c1 | -26.0% | -4.9% | -16.2% | i | 26.9% | 8.91µM*
COc1cccc(-c2nnc(NC(=O)CCS(=O)(=O)c3ccc(C)cc3)o2)c1 | ? | ? | ? | 10µM* | · | 0.5%
O=C1CCCCCN1C(=O)c1ccccc1 | · | · | -4.6% | i | · | 2.0%
COc1ccc2[nH]c(=O)c(CN(Cc3cccs3)C(=S)Nc3ccccc3)cc2c1 | ? | 4.65µM* | · | · | 2.1% | 0.1%
SMILES | Pf growth 48h | Pf growth 96h | VACV Venus inh | Vaccinia mCherry | NS1 inh | HCV inhibitor
O=C(COC(=O)c1c2c(nc3ccccc13)/C(=C/c1cccc([N+](=O)[O-])c1)CCC2)NC1CCS(=O)(=O)C1 (stereo not drawn) | ? | ? | ? | ? | ? | 3.55µM*
O=[N+]([O-])c1ccc(C[n+]2ccc(Cc3ccccc3)cc2)cc1 | 3.7µM* | 34.8% | -1.8% | ? | · | 4.9%
COc1ccc(/C=N/NC(=O)c2cccc(C(=O)N/N=C/c3ccc(OC)c(OC)c3)n2)cc1OC | -6.0% | 0.8% | · | · | 1.3% | 13.4%
Cn1c(C(=O)N2CCN(c3ncccn3)CC2)cc2c(=O)n(C)c3ccccc3c21 | · | 10.4µM* | · | · | -23.4% | -5.6%
c1ccc(-c2nccnc2-c2ccccc2)cc1 | ? | 90.4% | -16.3% | -6.0% | -48.1% | -3.1%
Cn1c(=O)c2c(-c3ccccc3F)c3c(nc2n(C)c1=O)-c1ccccc1C3O (stereo not drawn) | -20.6% | 0.233µM* | -0.8% | · | -4.3% | 3.6%
CCc1cc(-c2n[nH]c(C)c2-c2nc3ccccc3n2C)c(O)c(CN2CCN(C)CC2)c1O | 11.7µM* | -25.0% | -18.3% | -29.7% | -8.2% | ?
Cc1c(Cl)cnc(NC(=O)COC(=O)[C@@H](NC(=O)c2ccco2)C(C)C)c1Cl | · | · | · | · | · | -4.6%
O=C(N(c1ccccc1)c1ccccc1)N(c1ccccc1)c1ccccc1 | ? | ? | · | · | -4.2% | -1.3%
COC(=O)c1ccc(C2C(C#N)=C(C)NC3=C2C(=O)CC(C)(C)C3)cc1 (stereo not drawn) | 7.6% | 9.28µM* | -5.3% | -8.7% | -8.7% | -7.0%
OC(c1ccccc1)(C1CCCCC1)C(CN1CCOCC1)c1ccccc1 (stereo not drawn) | 2.94µM* | 2.5% | -19.0% | i | -10.1% | ?
CC(C)CC(=O)NC(=S)Nc1ccc(CN2CCOCC2)cc1 | -2.3% | ? | -10.3% | i | 4.3% | -0.2%
O=c1c(-c2ccc3c(c2)OCCO3)coc2c(CN3CCOCC3)c(O)ccc12 | -29.7% | 11.7µM* | ? | -11.8% | -3.1% | -10.1%
Clc1ccccc1C1Nc2cccc3cccc(c23)N1 | ? | -15.3% | · | · | 18.7% | -2.3%
COc1ccc(-c2nnc(NC(=O)c3ccc([N+](=O)[O-])o3)o2)c(OC)c1 | 14.7µM* | 11.7µM* | ? | ? | 5.9% | ?
Cc1nnc(SCC(=O)Nc2ccc3c4c(cccc24)CC3)n1C | 4.9% | -14.5% | -15.5% | -7.0%[1.46 µM] | 1.1% | 3.0%
CCCc1[nH]n(-c2nc3ccccc3s2)c(=O)c1C=NCCCOC | -20.2% | -15.2% | 2.0% | 1.6% | -6.2% | -2.6%
Cc1nnc(SCC(=O)NNC(=O)c2ccc(F)cc2)n1Cc1ccccc1 | · | · | -1.1% | -1.0% | · | 5.8%
COC(=O)c1cc2c(n1S(=O)(=O)c1ccc(C)cc1)C(=O)C(=O)c1[nH]cc(C(=O)OCc3ccccc3)c1-2 | · | · | 2.51µM* | 2.24µM* | · | ?
CCCCCCCN1C(Nc2ccccc2)=NC[C@@H]1Cc1ccccc1 | ? | 5.22µM* | ? | -14.4% | -15.6% | ?

Screening data: PubChem, National Center for Advancing Translational Sciences (NCATS)
